PubChem BioAssay AID1159580 (chemical genetic matrix, 2015)
Screen size: about 5,500 compounds; about 2,000 (36%) were called active. Roughly 18% stayed inconclusive and do not appear here. Rule as the data show it: active = normalized growth mostly below about 0.91 (no sharp cut-off); inconclusive = no clear call, values can overlap the other calls; inactive = mostly above about 0.92. Some of the results follow.

Assay: chemical genetic growth profiling, strain panel (AID 1159580);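 also: tested at 20 µM; growth read once vehicle control cultures reached saturation at 30 °C; 1 = growth at the plate median or of vehicle wells; lower values mean less growth of the strain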
Settings: S. cerevisiae deletion strains, growth OD
[1] = locus YAR019C, strain CDC15, active compounds read low
[2] = locus YBL105C, strain PKC1, active compounds read low
[3] = locus YBR135W, strain CKS1, active compounds read low
[4] = locus YBR136W, strain MEC1, active compounds read low
[5] = locus YBR160W, strain CDC28, active compounds read low
[6] = locus YDL017W, strain CDC7, active compounds read low
[7] = locus YDL028C, strain MPS1, active compounds read low
[8] = locus YDL101C, strain DUN1, active compounds read low
[9] = locus YDL108W, strain KIN28, active compounds read low
[10] = locus YDL132W, strain cdc53, active compounds read low
[11] = locus YDL214C, strain PRR2, active compounds read low
[12] = locus YDR052C, strain DBF4, active compounds read low
[13] = locus YDR054C, strain cdc34, active compounds read low
[14] = locus YDR226W, strain ADK1, active compounds read low
[15] = locus YDR477W, strain SNF1, active compounds read low
[16] = locus YER123W, strain YCK3, active compounds read low
[17] = locus YER133W, strain GLC7, active compounds read low
[18] = locus YFL009W, strain cdc4, active compounds read low
[19] = locus YFL029C, strain CAK1, active compounds read low
[20] = locus YFR003C, strain YPI1, active compounds read low
[21] = locus YFR019W, strain FAB1, active compounds read low
[22] = locus YFR028C, strain CDC14, active compounds read low
[23] = locus YGR040W, strain KSS1, active compounds read low
[24] = locus YGR052W, strain FMP48, active compounds read low
[25] = locus YGR092W, strain DBF2, active compounds read low
[26] = locus YHR030C, strain SLT2, active compounds read low
[27] = locus YHR079C, strain IRE1, active compounds read low
[28] = locus YHR082C, strain KSP1, active compounds read low
[29] = locus YHR205W, strain SCH9, active compounds read low
[30] = locus YIL147C, strain SLN1, active compounds read low
[31] = locus YJL095W, strain BCK1, active compounds read low
[32] = locus YJL128C, strain PBS2, active compounds read low
[33] = locus YJL157C, strain FAR1, active compounds read low
[34] = locus YJR016C, strain ILV3, active compounds read low
[35] = locus YJR066W, strain TOR1 (second series), active compounds read low
[36] = locus YJR066W, strain TOR1, active compounds read low
[37] = locus YKL048C, strain ELM1, active compounds read low
[38] = locus YKL067W, strain YNK1, active compounds read low
[39] = locus YKL101W, strain HSL1, active compounds read low
[40] = locus YKL193C, strain SDS22, active compounds read low
[41] = locus YKL203C, strain TOR2, active compounds read low
[42] = locus YLR113W, strain HOG1, active compounds read low
[43] = locus YLR133W, strain CKI1, active compounds read low
[44] = locus YLR403W, strain SFP1, active compounds read low
[45] = locus YML070W, strain DAK1, active compounds read low
[46] = locus YMR001C, strain CDC5, active compounds read low
[47] = locus YMR205C, strain PFK2 (second series), active compounds read low
[48] = locus YMR277W, strain FCP1, active compounds read low
[49] = locus YNL006W, strain LST8, active compounds read low
[50] = locus YNL020C, strain ARK1, active compounds read low
[51] = locus YNL161W, strain CBK1, active compounds read low
[52] = locus YNL183C, strain NPR1, active compounds read low
[53] = locus YNL207W, strain RIO2, active compounds read low
[54] = locus YNL222W, strain SSU72, active compounds read low
[55] = locus YNL307C, strain MCK1 (second series), active compounds read low
[56] = locus YOL078W, strain AVO1, active compounds read low
[57] = locus YOL136C, strain PFK27, active compounds read low
[58] = locus YOR061W, strain CKA2, active compounds read low
[59] = locus YOR119C, strain RIO1, active compounds read low
[60] = locus YOR231W, strain MKK1, active compounds read low
[61] = locus YOR329C, strain SCD5, active compounds read low
[62] = locus YPL031C, strain PHO85, active compounds read low
[63] = locus YPL153C, strain RAD53, active compounds read low
[64] = locus YPL204W, strain HRR25, active compounds read low
[65] = locus YPL209C, strain IPL1, active compounds read low
[66] = locus YPL256C, strain CLN2, active compounds read low
[67] = locus YPR025C, strain CCL1, active compounds read low
[68] = locus YPR106W, strain ISR1, active compounds read low
[69] = locus YPR111W, strain DBF20, active compounds read low
[70] = strain NNK1, active compounds read low
[71] = strain TSCII, active compounds read low

Measured: normalized growth

O=C1Nc2ccccc2/C1=C/c1ccc(C(F)(F)F)cc1Cl
inactive: [1] 0.978 | [2] 0.965 | [3] 0.966 | [4] 0.982 | [5] 0.979 | [6] 0.972 | [7] 0.977 | [8] 0.983 | [9] 0.974 | [10] 0.982 | [11] 0.884 | [12] 0.979 | [13] 0.958 | [14] 0.961 | [15] 0.93 | [16] 0.939 | [17] 0.953 | [18] 0.976 | [19] 0.979 | [20] 0.973 | [21] 0.979 | [22] 0.974 | [23] 0.931 | [24] 0.896 | [25] 0.905 | [27] 0.883 | [28] 0.934 | [29] 0.84 | [30] 0.973 | [31] 0.918 | [32] 0.903 | [33] 0.958 | [34] 0.98 | [35] 0.955 | [36] 0.899 | [37] 0.958 | [38] 0.877 | [39] 0.891 | [40] 0.969 | [41] 0.995 | [43] 0.932 | [44] 0.952 | [45] 0.936 | [46] 0.968 | [47] 0.931 | [48] 0.963 | [49] 0.979 | [50] 0.916 | [51] 0.972 | [52] 0.881 | [53] 0.98 | [54] 0.968 | [55] 0.882 | [56] 0.966 | [57] 0.93 | [58] 0.929 | [59] 0.926 | [60] 0.914 | [61] 0.972 | [62] 0.932 | [63] 0.934 | [64] 0.916 | [65] 0.974 | [67] 0.97 | [68] 0.958 | [69] 0.936 | [70] 0.97 | [71] 0.963
active: [26] 0.741 | [42] 0.78 | [66] 0.827

O=C1Nc2ccccc2/C1=C\c1cccc([N+](=O)[O-])c1
inactive: [1] 0.974 | [2] 0.967 | [3] 0.974 | [4] 0.972 | [5] 0.979 | [6] 0.97 | [7] 0.971 | [8] 0.97 | [9] 0.968 | [10] 0.962 | [11] 0.983 | [12] 0.97 | [13] 0.957 | [14] 0.969 | [15] 0.971 | [16] 0.985 | [17] 1 | [18] 0.965 | [19] 0.982 | [20] 0.965 | [21] 0.987 | [22] 0.961 | [23] 0.967 | [24] 1.02 | [25] 0.921 | [26] 0.959 | [27] 0.913 | [28] 1.06 | [29] 0.848 | [30] 0.967 | [31] 0.955 | [32] 0.923 | [33] 0.985 | [34] 0.967 | [35] 0.981 | [36] 1.05 | [37] 0.971 | [38] 0.995 | [39] 0.967 | [40] 0.963 | [41] 1.05 | [42] 0.939 | [43] 0.975 | [44] 0.907 | [45] 0.993 | [46] 0.97 | [47] 0.994 | [48] 0.969 | [49] 0.979 | [50] 0.959 | [51] 0.965 | [52] 1.05 | [53] 0.963 | [54] 0.986 | [55] 0.957 | [56] 0.966 | [57] 0.985 | [58] 0.991 | [59] 1.07 | [60] 1.04 | [61] 0.973 | [62] 0.972 | [63] 0.992 | [64] 0.968 | [65] 0.974 | [66] 0.954 | [67] 0.978 | [68] 0.973 | [69] 0.966 | [70] 0.967 | [71] 0.963
